Screening results (PubChem BioAssay)
Hits are enriched below; roughly 3% of the tested compounds scored in any of these assays.
MITF act – activators of MITF-driven TRPM1 promoter activity in SK-MEL-5 cells; SK-MEL-5 TRPM1-promoter luciferase, 24 h; % of positive control, neutral wells = 0; activation, % at 12.5 µM; actives 0.75% (n = 300,000);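 active = mean activation of at least 80% with every replicate also reaching 80%; inconclusive = mean reaches 80% but some replicate falls short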;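 note: 0% = neutral control wells and 100% = parthenolide positive control wells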
Wnt bcat act – activators of Wnt/beta-catenin signaling; AID 743398; activation, % at 9.35 µM; actives 1.2% (n = 300,000); Wnt/beta-catenin reporter cell assay, activator, plate reader; in the data active = activation above about 30%, passing the limit was not always enough; inconclusive = no clear call, values can overlap the other calls;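 note: 0% = neutral control wells and 100% = positive control wells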
Statin myotox sup – protects C2C12 myotubes from simvastatin toxicity; ATP luminescence, 48 h; scaled: DMSO 0, geranylgeraniol control 100; rescue of ATP level, % at 7.49 µM; actives 0.78% (n = 330,000); AID 602340;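 active = mean ATP rescue above about 67%, or every replicate alone reaching that limit, limit read from the data, passing the limit was not always enough; inconclusive = no clear call, values can overlap the other calls; inactive = mean under the limit and some replicate under it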;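 note: myotubes were challenged with 10 µM simvastatin during compound exposure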
esBAF inh – inhibitors of esBAF chromatin remodeling in mouse ES cells. Bmi1-luciferase knock-in reporter, 24 h; 100% = twice the neutral-well signal. reporter increase, % at 12.5 µM. actives 2% (n = 350,000); in the data active = activation above about 40%; inconclusive = no clear call, values can overlap the other calls;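 note: 0% = median of the plate's neutral control wells and 100% = double that signal; a rise in the Bmi1 reporter signal indicates esBAF inhibition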
Numbers without * were called inactive; u = inconclusive; x = no result given.

SMILES	MITF act	Wnt bcat act	Statin myotox sup	esBAF inh
Cc1nc(NC(=O)c2ccccc2)sc1-c1csc(NCc2ccccc2)n1	6.3	-0.3	-25.3	18.2
C[C@H](O)C#Cc1ccc2c(c1)O[C@@H](CN(C)C(=O)CN(C)C)[C@H](C)CN([C@@H](C)CO)S2(=O)=O	x	x	-7.2	-3.6
CCN=c1scc(-c2ccc(F)cc2)n1/N=C/c1ccccn1	91.5*	17.3	x	x
CCNC(=S)Nc1ccc2c(c1)oc1ccccc12	u	38.4*	-17.6	63.3*
CO[C@@H]1CN(C)C(=O)c2cc(NC(C)=O)ccc2OC[C@@H](C)N(Cc2cc(F)ccc2F)C[C@@H]1C	x	x	-0.2	-5.2
C[C@H]1CN([C@@H](C)CO)S(=O)(=O)c2ccc(-c3cccnc3)cc2O[C@@H]1CN(C)C(=O)C1CCC1	x	x	-1.7	1.9
COC(=O)CSc1nc2cc(C)cc(C)c2cc1C#N	54.8	x	16.8	2.5
Cc1ccc(S(=O)(=O)N[C@@H]2CC[C@H](CCn3cc(C(C)C)nn3)O[C@H]2CO)cc1	x	x	2.9	0.0
CCOc1ccc(N2C(=O)c3ccccc3NC2(C)CC)cc1 (centres undefined)	124.3*	u	0.6	18.4
CC(=O)N(C)C[C@@H]1Oc2ncc(-c3ccc(C#N)cc3)cc2C(=O)N([C@H](C)CO)C[C@@H]1C	x	x	-11.2	4.4
COc1ccccc1S(=O)(=O)N[C@H]1CC[C@H](CC(=O)N2CCOCC2)O[C@@H]1CO	x	x	2.8	-3.4
NC(=O)c1ccccc1NC(=O)COc1ccc(Cl)cc1	u	28.9	-16.2	u
Cc1c(C(=O)Nc2nccs2)oc2ccccc12	x	79.6*	19.8	69.9*
COC(=O)c1ccc(/C=N/Nc2nc(-c3ccc(C)cc3)cs2)cc1	0.4	x	-3.1	-5.1
O=C(Nc1nc(-c2cccc(Br)c2)cs1)Oc1ccccc1	47.9	12.7	4.6	45.4*
CC(C)C#Cc1cnc2c(c1)C(=O)N([C@@H](C)CO)C[C@@H](C)[C@H](CN(C)Cc1ccc3c(c1)OCO3)O2	x	x	48.2	1.5
CC(C)Cc1ccc(/C=C/C(=O)N2CCOCC2)cc1	102.7*	16.8	13.6	51.5*
COc1ccc(CN(C)C[C@@H]2Oc3ccc(NS(=O)(=O)c4c(C)noc4C)cc3CC(=O)N([C@H](C)CO)C[C@@H]2C)cc1	x	x	-31.1	4.6
Cc1ccc(N)c([N+](=O)[O-])c1	16.5	-0.9	9.8	-0.7
O=C(Nc1ccccc1)C1=C[C@@H](C2CC2)C[C@@H](OCCCCO)O1	35.7	u	7.9	66.9*
O=C(NCC[C@@H]1CC[C@H](NS(=O)(=O)c2ccccc2F)[C@@H](CO)O1)c1ccc(F)cc1	x	x	-10.9	3.5
O=C(CCl)c1ccc2[nH]c(=O)oc2c1	-20.9	35.9*	14.6	-1.1
COc1ccc(S(=O)(=O)Nc2ccc3c(c2)CC(=O)N([C@H](C)CO)C[C@H](C)[C@H](CN(C)C(=O)NC2CCCCC2)O3)cc1	x	x	-17.4	-5.0
COc1ccc(C#Cc2cnc3c(c2)C(=O)N([C@@H](C)CO)C[C@H](C)[C@H](CN(C)C(C)=O)O3)cc1	x	x	17.9	3.5
CO[C@H]1CC[C@@H]2CCOc3ccc(C#N)cc3C(=O)N(C)C[C@@H](OC)[C@@H](C)C(=O)N(C)C[C@H]1O2	x	x	75.4*	3.3
SMILES	MITF act	Wnt bcat act	Statin myotox sup	esBAF inh
O=C1CSC(=Nc2ccc(F)cc2)N1	5.9	-0.7	-1.2	7.7
O=C(Nc1ccccc1)OCCCc1ccccc1	56.5	u	4.4	57.1*
O=C(NCc1ccccc1)[C@@H]1[C@@H](CO)[C@@H]2Cn3c(cccc3=O)[C@H]1N2Cc1cccnc1	x	x	-2.9	2.1
c1ccc(-n2ncc3c(N4CCC5(CC4)OCCO5)ncnc32)cc1	93.2*	x	-20.7	54.6*
Cc1ccc(C(=O)CC(=O)c2cccc(F)c2)c(O)c1	x	x	1.6	46.2*
COC(=O)c1ccc(Nc2ncnc3c2cnn3-c2cccc(C)c2)cc1	x	-2.5	-4.9	9.6
CCCNC(=O)c1ccc(CNc2c(N3CCC(C(=O)OCC)CC3)c(=O)c2=O)cc1	-6.9	x	133.4*	-7.1
CO[C@H]1CN(C)C(=O)c2cc(NC(=O)Nc3ccc4c(c3)OCO4)ccc2OC[C@@H](C)NC[C@H]1C	x	x	17.5	50.7*
COc1ccc(-c2csc(-n3cccn3)n2)cc1	u	32.9*	8.0	67.9*
O=C(Nc1cnn(Cc2ccc(F)cc2)c1)c1cnccn1	7.2	x	11.7	41.6*
CC(=O)c1c(C)[nH]c(C(=O)Nc2ccc(C)cc2Br)c1C	u	26.5	-5.2	85.8*
CC(C)(C)C1CCc2c(sc3c2C(=O)NC(c2ccco2)N3)C1 (centres undefined)	95.5*	0.6	36.1	22.6
N/C(=N\OC(=O)COc1ccc(Cl)cc1Br)c1ccncc1	92.0*	45.3*	x	x
C[C@H]1CN([C@@H](C)CO)C(=O)Cc2cc(NC(=O)Cc3ccccc3)ccc2O[C@H]1CN(C)C(=O)Nc1ccc2c(c1)OCO2	x	x	-16.4	1.9
CN(C)S(=O)(=O)c1cccc(NC(=O)c2cc3ccccc3o2)c1	x	x	-13.4	50.3*
Clc1ccc(/C=N/Nc2ncnc3nc[nH]c23)cc1	187.1*	0.1	12.8	11.2
O=c1c2c3c(sc2nc2n1CCC2)CCCCC3	9.2	1.9	x	x
Cc1ccc(S(=O)(=O)NCC(=O)OCC(=O)c2cccs2)cc1	17.7	-0.6	124.8*	9.4
CCOCC(=O)Nc1cc(C(=O)Nc2ccccc2)ccc1Cl	27.0	11.4	-6.9	50.7*
CO[C@H]1CN(C)C(=O)c2cc(NC(=O)Nc3ccc4c(c3)OCO4)ccc2OC[C@H](C)NC[C@@H]1C	x	x	13.9	54.8*
Cc1noc(C)c1S(=O)(=O)Nc1ccc2c(c1)C(=O)N([C@@H](C)CO)C[C@H](C)[C@H](CN(C)C)OCCCC[C@H](C)O2	x	x	x	2.3
Cc1cc(/C=C(\C#N)C(=O)Nc2ccccc2)c(C)n1-c1cccnc1	55.8	-5.1	x	x
CC(=O)NCCNC(=O)c1ccc(CSc2ccc(Cl)cc2)cc1	64.8	-1.5	4.1	53.7*
COc1ccc2cc(-c3ccsc3)ncc2c1	-58.8	41.2*	-15.9	28.9
COc1ccc(CC(=O)Nc2cc(C)on2)cc1OC	4.3	x	111.3*	-3.1
SMILES	MITF act	Wnt bcat act	Statin myotox sup	esBAF inh
CCC1CCc2c(sc(NC(=O)c3ccco3)c2C(N)=O)C1 (centres undefined)	x	37.1*	1.5	59.5*
COc1ccc(/C=C/C(=O)Oc2cccc(/C=N/NC(=O)c3cccc(F)c3)c2)cc1	x	x	3.5	45.4*
Cc1noc(C)c1NC(=O)Nc1ccc2c(c1)C(=O)N([C@H](C)CO)C[C@H](C)[C@H](CN(C)C(=O)Nc1cccc3ccccc13)O2	x	x	28.6	-1.3
O=C(NCCNc1ccccc1[N+](=O)[O-])c1cc(F)c(F)cc1Cl	x	3.1	-3.9	36.1
CC(C)NC(=O)c1ccccc1S(=O)(=O)c1ccccc1C#N	-5.5	0.4	-2.1	1.1
CC(=O)c1c(C)[nH]c(C(=O)Nc2cc(C)ccc2C)c1C	4.2	1.6	3.5	0.5
Cc1nn(-c2ccccc2)c(Cl)c1C(=O)Nc1nnc(C2CCCCC2)s1	-6.1	x	x	x
Cc1cccnc1Nc1nc(-c2ccc(O)c(O)c2)cs1	45.1	14.6	-17.2	-12.9
Clc1ccccc1CNc1ncnc2nc[nH]c12	6.4	-0.6	101.4*	3.4
